In all, about 190,000 compounds went through this assay and about 270 (0.14%) were called active. Another 2% or so got no clear call; they are omitted.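 How the source made its calls: active means GTP binding activity at least 20% away from the 100% baseline, either lowered as inhibitor or raised as activator; inconclusive means flagged as likely green fluorescent, judged across all proteins in the well; inactive means the rest.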 The list comes from a sample in which actives are over-represented; it also holds similar structures and randomly drawn compounds.

GTPase HRas (Homo sapiens), sequence (P01112 whole entry, looked up): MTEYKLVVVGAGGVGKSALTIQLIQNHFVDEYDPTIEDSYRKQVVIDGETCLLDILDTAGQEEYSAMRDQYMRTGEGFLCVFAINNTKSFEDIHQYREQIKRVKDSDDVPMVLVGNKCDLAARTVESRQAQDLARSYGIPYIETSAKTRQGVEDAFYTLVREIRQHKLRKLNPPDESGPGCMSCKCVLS

The experiment has as its target GTPase HRas (Homo sapiens) (UniProt P01112). Nature of the experiment: modulators of GTP binding to HRas wildtype, primary screen, biochemical, bead-based flow cytometry, multiplex (AID 759).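 Further: 0% = unlabeled GTP competition control and 100% = no-compound control.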 Conditions: GST-Ras wt beads, Bodipy-FL-GTP binding, at 10 µM, actives lie on both sides. On the technique in general: Flow cytometry measures light scatter and fluorescence of single cells or particles in a stream.
As to `COc1ccc(CN2C(=O)NC(=O)/C(=C\c3ccc(OC)c(OC)c3OC)C2=O)cc1`, the GTP binding activity is 97% (inactive). With `CCOc1ccc(C2SCC(=O)Nc3c2c(C)nn3C2CCOC(C)(C)C2)cc1` (stereo not given), the GTP binding activity was 73% (active). Next, `Cc1ccsc1C(=O)C1CCCN(Cc2ccc(O)cc2)C1` (stereo not given): 98% (inactive). On to `CC1=CC(=Cc2sc3ccccc3[n+]2C)C=C(C)O1`, for which the GTP binding activity is 103% (inactive). With `CCCC(C)n1[nH]c(=O)c2c1NC(=O)CSC2c1ccc(OC)c(OC)c1` (stereo not given) the figure was 98% (inactive).

Values taken from PubChem BioAssay AID759 (NMMLSC, 2007).
